# Records with an inconclusive call do not appear. A call without a number means that no potency is given here. Activity calls are given as the source filed them. Calls follow the shape of the dose curve; as a rule, active = well fitted inhibition curve with a large enough effect; inconclusive = small, poorly fitted or top-dose-only effect; inactive = flat fitted curve, though single readings scatter.
# Legend:
# [1] = target: Voltage-gated inwardly rectifying potassium channel KCNH2 (Homo sapiens) (UniProt Q12809); assay: qHTS Assay for Small Molecule Inhibitors of the Human hERG Channel Activity (AID 588834);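 also: lower thallium flux fluorescence means stronger hERG block; nearly all actives have a fitted effect of over 50% in size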
# How it was run: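 Thallium serves as surrogate for K+ influx through BacMam-delivered hERG in U2OS cells. Compounds are added for about 10 minutes after dye loading; stimulation buffer then starts flux, monitored kinetically on FDSS.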
# [2] = target: Luciferin 4-monooxygenase (Photinus pyralis) (UniProt P08659); assay: Biochemical firefly luciferase enzyme assay for NPC (AID 624030); also: nearly all actives have a fitted effect of over 70% in size
# How it was run: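 Direct inhibition of firefly luciferase enzyme (10 nM final, 50 mM Tris Acetate) assessed by luminescence within 5 minutes. Percent activity scaled between DMSO and PTC124 positive control, with concentration-effect curves classified by fit quality and response.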
# Potency is read from the fitted curve at half-maximal effect.
# Chain of Luciferin 4-monooxygenase (Photinus pyralis) (P08659 whole entry, looked up): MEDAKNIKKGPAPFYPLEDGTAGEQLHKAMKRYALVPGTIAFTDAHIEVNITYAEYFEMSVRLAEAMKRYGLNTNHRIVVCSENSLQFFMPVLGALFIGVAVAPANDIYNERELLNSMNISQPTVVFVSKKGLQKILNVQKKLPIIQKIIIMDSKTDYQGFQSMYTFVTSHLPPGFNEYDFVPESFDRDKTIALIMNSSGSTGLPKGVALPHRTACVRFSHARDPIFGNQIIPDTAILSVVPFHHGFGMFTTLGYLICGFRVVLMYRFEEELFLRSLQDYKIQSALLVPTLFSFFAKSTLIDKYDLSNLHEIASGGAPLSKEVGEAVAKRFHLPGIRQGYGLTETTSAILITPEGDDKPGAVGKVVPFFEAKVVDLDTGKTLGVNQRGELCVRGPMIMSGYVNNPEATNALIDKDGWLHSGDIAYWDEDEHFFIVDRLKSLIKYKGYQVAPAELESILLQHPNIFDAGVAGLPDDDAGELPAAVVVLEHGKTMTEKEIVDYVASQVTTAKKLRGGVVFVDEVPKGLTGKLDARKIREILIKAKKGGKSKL
# Chain of Voltage-gated inwardly rectifying potassium channel KCNH2 (Homo sapiens) (Q12809 whole entry, looked up): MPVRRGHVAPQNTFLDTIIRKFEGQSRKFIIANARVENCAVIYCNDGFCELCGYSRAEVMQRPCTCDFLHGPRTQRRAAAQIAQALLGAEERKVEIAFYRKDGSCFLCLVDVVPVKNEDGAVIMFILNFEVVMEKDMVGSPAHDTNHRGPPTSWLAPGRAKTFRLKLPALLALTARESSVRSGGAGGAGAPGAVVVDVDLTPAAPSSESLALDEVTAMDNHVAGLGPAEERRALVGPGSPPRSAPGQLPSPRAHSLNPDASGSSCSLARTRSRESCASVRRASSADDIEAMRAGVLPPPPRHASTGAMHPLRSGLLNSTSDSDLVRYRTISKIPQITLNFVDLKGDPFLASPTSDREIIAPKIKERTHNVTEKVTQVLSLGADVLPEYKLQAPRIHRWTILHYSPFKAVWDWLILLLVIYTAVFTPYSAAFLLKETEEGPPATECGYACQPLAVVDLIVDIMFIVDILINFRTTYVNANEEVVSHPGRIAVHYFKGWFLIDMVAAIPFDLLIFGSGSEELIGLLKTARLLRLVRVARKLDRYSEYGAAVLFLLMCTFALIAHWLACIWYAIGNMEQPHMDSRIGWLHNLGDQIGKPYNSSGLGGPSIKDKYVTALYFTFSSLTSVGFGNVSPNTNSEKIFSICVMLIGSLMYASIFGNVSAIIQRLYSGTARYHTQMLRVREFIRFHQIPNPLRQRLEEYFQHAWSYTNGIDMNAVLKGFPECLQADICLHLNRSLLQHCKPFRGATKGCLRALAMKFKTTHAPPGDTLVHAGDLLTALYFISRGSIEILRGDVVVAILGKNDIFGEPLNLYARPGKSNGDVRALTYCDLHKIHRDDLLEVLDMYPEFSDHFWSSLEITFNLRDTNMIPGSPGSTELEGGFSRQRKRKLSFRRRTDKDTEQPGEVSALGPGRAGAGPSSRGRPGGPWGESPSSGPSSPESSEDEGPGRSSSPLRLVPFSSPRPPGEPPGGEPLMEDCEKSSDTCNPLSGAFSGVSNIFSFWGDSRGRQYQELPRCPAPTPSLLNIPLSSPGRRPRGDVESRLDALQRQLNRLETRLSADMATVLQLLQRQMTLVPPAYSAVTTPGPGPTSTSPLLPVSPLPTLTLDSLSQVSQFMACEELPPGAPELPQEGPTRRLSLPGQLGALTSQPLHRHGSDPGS
Structure (SMILES),Potency [1],Potency [2]
COc1ccc(-c2cc(C(F)F)nn2-c2ccc(S(N)(=O)=O)cc2)cc1F,inactive,inactive
O[C@@H](c1cc(C(F)(F)F)nc2c(C(F)(F)F)cccc12)[C@H]1CCCCN1,–,inactive
O=[N+]([O-])c1cccc(S(=O)(=O)NCCNS(=O)(=O)c2cccc([N+](=O)[O-])c2)c1,inactive,inactive
O=C(O)CCc1nc2ccccc2[nH]1,inactive,inactive
CN=C(N)NCCC[C@H](N)C(=O)O,inactive,inactive
CCOC(=O)Nc1ccc2c(c1)N(C(=O)CCN1CCOCC1)c1ccccc1S2,inactive,inactive
CN1CCN(C2=Nc3cc(F)ccc3Cc3ccccc32)CC1,–,inactive
CCC1Nc2cc(Cl)c(S(N)(=O)=O)cc2S(=O)(=O)N1 (stereo unspecified),–,inactive
CCCCCCCCCCCCSCCOCCO,–,inactive
Cc1c(-c2ccccc2)oc2c(C(=O)OCCN3CCCCC3)cccc2c1=O,–,inactive
CCCCCN=C(N)N/N=C/c1c[nH]c2ccc(OC)cc12,–,inactive
C[C@@H](O)[C@H]1C(=O)N2C(C(=O)O)=C(S[C@@H]3CN[C@H](CNS(N)(=O)=O)C3)[C@H](C)[C@H]12,inactive,inactive
O=C(CCCN1CC=C(n2c(=O)[nH]c3ccccc32)CC1)c1ccc(F)cc1,–,inactive
O=S(c1cc(Cl)cc(Cl)c1O)c1cc(Cl)cc(Cl)c1O,inactive,32.2 µM (active)
CC(C)[N+](C)(C)CC(O)COc1cccc2ccccc12 (stereo unspecified),inactive,inactive
CN1CCN(CCC(=O)N2c3ccccc3Sc3ccc(C(F)(F)F)cc32)CC1,–,inactive
CN(C)CCN1C(=O)c2ccccc2N(C)c2ccccc21,–,inactive
COc1cc(C(=S)N2CCOCC2)ccc1O,inactive,inactive
CC(=O)OC[C@H]1O[C@@H](n2ncc(=O)[nH]c2=O)[C@H](OC(C)=O)[C@@H]1OC(C)=O,inactive,inactive

Structure (SMILES),Potency [1],Potency [2]
c1ccc(CC2=NCCN2)cc1,inactive,inactive
O=S(=O)(O)c1ccc(O)cc1,–,inactive
CC(=O)NO,inactive,inactive
CC(=O)NCCCCCC(=O)O,inactive,inactive
CN(C)CCC[C@@]1(c2ccc(F)cc2)OCc2cc(C#N)ccc21,–,inactive
CC(C)Cn1cnc2c1c(=O)n(C)c(=O)n2C,inactive,inactive
CC(=O)OCC(=O)[C@H]1CC[C@H]2[C@@H]3CCC4=CC(=O)CC[C@]4(C)[C@H]3CC[C@]12C,inactive,inactive
CCN(CC)CCOC(=O)C1(c2ccccc2)CCCC1,inactive,inactive
CN1CCC[C@@H]1CCO[C@](C)(c1ccccc1)c1ccc(Cl)cc1,–,inactive
CN1CCN(c2c(F)cc3c(=O)c(C(=O)O)cn4c3c2SCC4)CC1,–,inactive
CC(=O)Nc1ncc([N+](=O)[O-])s1,inactive,inactive
CC(=O)N[C@@H](CCC(=O)O)C(=O)O,inactive,inactive
CN(CCCN1c2ccccc2CCc2ccccc21)CC(=O)c1ccc(Cl)cc1,5.01 µM (active),inactive
C=CCN1CCc2nc(N)sc2CC1,–,inactive
O=C(NC1CCN(CCc2c[nH]c3ccccc23)CC1)c1ccccc1,0.891 µM (active),inactive
Cc1cccc(C)c1NC(=O)CN1CCCCCC1,inactive,inactive
CC(C)Cc1ccc(CC(=O)O)cc1,inactive,inactive
O=c1[nH]c(=O)n([C@H]2C[C@H](O)[C@@H](CO)O2)cc1F,–,inactive
Cc1cc(NS(=O)(=O)c2ccc(N)cc2)nc(C)n1,inactive,inactive
